Assay outcomes (PubChem BioAssay)
HCMV inh: human cytomegalovirus inhibition. activity change, negative = inhibition, % at 57.5 µM. 410,000 tested, 4.5% active. AID 1259415. HFF cells, HCMV-luciferase reporter, 72 h; stronger effect = lower value; in the data active means activity change below about -60%; inconclusive means no clear call, values can overlap the other calls; inactive means above about -39%
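Luciferase read-out from HCMV-luciferase-infected HFFs (MOI 1 PFU/cell) 72 h post infection at 37C; compounds added after 16 h cell attachment; activity normalized between buffer-only basal and Salinomycin (10uM) inhibitor controls.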
LASV entry inh: blocks Lassa virus binding to or entry into cells; Lassa virus pseudotype entry inhibition, cell reporter; Potency, µM (doses to about 37.9 µM), for inactives: top-dose activity change, negative = inhibition, most hits filed as inhibitors; 300,000 tested, 1.2% active; AID 540256; calls by dose curve; tested in HEK293 cells; further: potency means the concentration at half of the fitted maximal effect; nearly all actives have a fitted effect of over 50% in size
Marburg entry inh: inhibitors of Marburg virus binding or cell entry | AID 540276 | 300,000 tested, 1.8% active | Marburg virus pseudotyped entry inhibition, cell reporter | Potency, µM (series often up to 37.8 µM), inactives show top-dose activity change, negative = inhibition, most hits filed as inhibitors; calls by dose curve; tested in HEK293 cells; further: potency means the concentration at half of the fitted maximal effect
Pf growth 48h: inhibits P. falciparum growth in the first generation, 48 h; P. falciparum luciferase growth in erythrocytes, 48 h; Potency, µM (doses to about 28.7 µM), for inactives: at the highest dose activity change, negative = inhibition, most hits filed as inhibitors; 310,000 tested, 5.9% active; AID 504832; further: potency means the concentration at half of the fitted maximal effect
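Compounds are pin-transferred into medium, infected erythrocytes (2% hematocrit, 0.1% parasitemia final) are added, and plates sit one parasite generation at 37 C in 5% CO2. Detection reagent is then added and luminescence measured.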
HCV inhibitor: blocks hepatitis C virus; 340,000 tested, 3.4% active; Potency, µM (series often up to 41.8 µM), without a hit: at the highest dose activity change, negative = inhibition, usual class: inhibitors; Huh7.5.1 HCVcc-Cre infection, luciferase reporter, 44 h; further: potency means the concentration at half of the fitted maximal effect
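Infectious HCVcc-Cre (~0.5 moi) was added to cells just after compound, with cells seeded 4 h earlier at 1,000 per well. Luciferase activity after 44 h culture reported infection; substrate was incubated 15 min at room temperature before reading.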
Pf growth 96h: inhibits malaria parasite growth, 96 h; Potency, µM (top dose mostly 28.7 µM), inactives show at the highest dose activity change, negative = inhibition, hits mostly inhibitors; AID 504834; 320,000 tested, 6.9% active; P. falciparum luciferase reporter growth, 96 h; further: potency means the concentration at half of the fitted maximal effect
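Two-generation exposure (96 h) targets delayed-death phenotype. Reporter parasites carrying integrated firefly luciferase, in red cells at 2% hematocrit and 0.05% parasitemia final, kept at 37 C, 5% CO2; luminescence loss indicates inhibition.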
Active calls of the source: *; [ ] = remark or other dose. Compounds with a hit are over-represented: about 14% of the library has one in this group of screens. Unless noted, the call rests on the fitted dose curve; in most records, active means well fitted inhibition curve with a large enough effect; inconclusive means small, poorly fitted or top-dose-only effect, or another doubt; inactive means no such curve, though single readings can be large or run the other way. On the % scale 0 is the no-effect control and ±100 the full control effect.

CCCCCCCCN1C(=O)[C@H](CC(=O)NCc2ccc(OC)c(OC)c2)C[C@@]2(C(=O)OC)CC(C)(C)CC=C12 was read as HCMV inh 11.
Screening CCCCn1c(N)c(N(CC(C)C)C(=O)c2ccco2)c(=O)[nH]c1=O returned HCMV inh inconclusive, LASV entry inh 1%, Marburg entry inh -3%[46.1 µM], Pf growth 48h 6%, HCV inhibitor 7% and Pf growth 96h 50%.
CC(C)c1ccc(NC(=S)Nc2ccc3cn[nH]c3c2)cc1 was read as HCMV inh -27, LASV entry inh 0%, Marburg entry inh inconclusive, Pf growth 48h 65%, HCV inhibitor 2% and Pf growth 96h 13%.
Screening CCN(C(=O)[C@@H]1CCCN1C(=O)c1cccs1)c1nc2cc(Cl)ccc2s1 returned HCMV inh 118, LASV entry inh 1%, Marburg entry inh inconclusive, Pf growth 48h 11%, HCV inhibitor 10µM* and Pf growth 96h 1%.
For CCS(=O)(=O)c1nc(S(=O)(=O)c2ccc(Cl)cc2)c(NCc2ccccc2Cl)s1 the results were HCMV inh -14, LASV entry inh -14%[46.1 µM] and Marburg entry inh inconclusive.
COC(=O)c1ccccc1NC(=O)[C@H]1COc2ccccc2O1 was read as Marburg entry inh -32%.
Screening C[C@@H]1CN([C@@H](C)CO)C(=O)CCCn2cc(nn2)CO[C@H]1CN(C)C(=O)NC1CCCCC1 returned HCMV inh -13.
`CCOc1ccc(S(=O)(=O)Nc2cc(OC)ccc2OC)cc1` gave HCMV inh -64*, LASV entry inh inconclusive, Marburg entry inh inconclusive, Pf growth 48h -10%, HCV inhibitor -33% and Pf growth 96h 47%.
`Cc1ccc2cc(CCNC(=O)c3ccc(C)c([N+](=O)[O-])c3)c(=O)[nH]c2c1` gave HCMV inh -35, LASV entry inh 3%, Marburg entry inh 12%, Pf growth 48h inconclusive, HCV inhibitor -19% and Pf growth 96h 4.7µM*.
Screening CN=c1scc(C)n1/N=C/c1ccc2c(c1)OCO2 returned HCMV inh 18, LASV entry inh 3.5µM*, Marburg entry inh inconclusive, Pf growth 48h 278%, HCV inhibitor inconclusive and Pf growth 96h 55%.
For CC(=O)c1cccc(NC(=O)C2CCCN2S(=O)(=O)c2ccccc2C(F)(F)F)c1 (centres undefined) the results were HCMV inh 3.
`O=C(CN1CCC(c2nc3ccccc3s2)CC1)NCc1cccs1` gave HCMV inh -94*, LASV entry inh inconclusive, Marburg entry inh inconclusive, Pf growth 48h -14%, HCV inhibitor 3.2µM* and Pf growth 96h inconclusive.
Nc1nc2c(ncn2[C@@H]2O[C@H](CNCc3ccc4ncccc4c3)[C@@H](O)[C@H]2O)c(=O)[nH]1 was read as HCMV inh 2.
Screening CCOC(=O)c1cnc(-n2nc(C)cc2C)nc1NC returned HCMV inh -8, LASV entry inh 10%, Marburg entry inh -7%, Pf growth 48h 0%, HCV inhibitor -13% and Pf growth 96h -23%[5.75 µM].
`CC(C)c1onc(C(=O)N2CCCCC2)c1[N+](=O)[O-]` gave HCMV inh 1, LASV entry inh 1%, Marburg entry inh 2%, Pf growth 48h -14%, HCV inhibitor 12% and Pf growth 96h 2%.
`CCOC(=O)N1CCN(C(=O)C2CCN(S(=O)(=O)c3ccc(NC(C)=O)cc3)CC2)CC1` gave HCMV inh 32, Pf growth 48h inconclusive, HCV inhibitor 6% and Pf growth 96h 8.3µM*.
`NC(CSC1(c2ccc(Cl)cc2)c2ccccc2-c2ccccc21)C(=O)O` (centres undefined) gave HCMV inh -6, LASV entry inh -3%, Marburg entry inh 1% and HCV inhibitor 0%.
Cc1cccc2c(N=Nc3ccc(S(=O)(=O)Nc4cccc(Cl)c4)cc3[N+](=O)[O-])c(O)[nH]c12 was read as HCMV inh 70, Pf growth 48h 6.6µM*, HCV inhibitor -4% and Pf growth 96h inconclusive.
COc1ccc(CN2CCN(C(=O)C3CCC(CNS(=O)(=O)c4ccccc4)CC3)CC2)c(OC)c1OC (centres undefined) was read as HCMV inh -102*, LASV entry inh -7%[46.1 µM], Marburg entry inh inconclusive, Pf growth 48h inconclusive, HCV inhibitor 3.5µM* and Pf growth 96h inconclusive.
For COc1ccc(CN(Cc2cccn2C)S(=O)(=O)c2cccc(C(F)(F)F)c2)cc1 the results were HCMV inh -32, Pf growth 48h 12µM*, HCV inhibitor inconclusive and Pf growth 96h inconclusive.
For CCN1C(=O)[C@H]2[C@H]3CN=C(SCc4ccc(C#N)cc4)N3[C@@](C)(C(=O)OC)[C@H]2C1=O the results were HCMV inh 2 and HCV inhibitor -3%.
Screening COc1ccc(NC(=O)OC[C@@H]2CSCCS(=O)(=O)N2)cc1 returned HCMV inh -8 and LASV entry inh inconclusive.
Screening O=C(CSc1cccc[n+]1[O-])N1CCCCCC1 returned HCMV inh -3, LASV entry inh inconclusive, Marburg entry inh 14%, Pf growth 48h -4%, HCV inhibitor 1% and Pf growth 96h 22%.
`CCN(CC)C(=O)C1CCCN(C(=O)CCn2nnnc2CN2CCOCC2)C1` (centres undefined) gave HCMV inh -19, LASV entry inh 7%, Marburg entry inh inconclusive, Pf growth 48h 4%, HCV inhibitor 22% and Pf growth 96h 9%.
`Cc1cc(C(=O)CCl)c(C)n1Cc1ccco1` gave HCMV inh -97*, LASV entry inh inconclusive, Marburg entry inh inconclusive, Pf growth 48h 16%, HCV inhibitor inconclusive and Pf growth 96h 197%.
Screening CC(C)c1ccc(NC(=O)c2ccc(NC(=O)CCS(=O)(=O)c3cccs3)cc2)cc1 returned HCMV inh 6, LASV entry inh 26%[46.1 µM] and Marburg entry inh inconclusive.
Screening NC(=Nc1nc(-c2ccccn2)cc2ccccc12)c1ccccn1 returned HCMV inh -101*, LASV entry inh 0.56µM*, Marburg entry inh inconclusive and HCV inhibitor inconclusive.
Screening CCCCCn1c(N2CCN(c3cccc(Cl)c3)CC2)nc2c1c(=O)[nH]c(=O)n2C returned HCMV inh -3, LASV entry inh inconclusive, Marburg entry inh -15%, HCV inhibitor 1% and Pf growth 96h 5.9µM*.
`CC(C)(C)c1ccc(CC(=O)N2CCC2(C)C(=O)NS(=O)(=O)c2ccc(F)cc2F)cc1` (centres undefined) gave HCMV inh -4.
Screening Cc1ccccc1Cn1c2ccccc2c2cnn(CC(=O)NC(C)CCc3ccccc3)c(=O)c21 (centres undefined) returned HCMV inh -75*, LASV entry inh inconclusive and Marburg entry inh 6%[46.1 µM].
Screening Cc1ccc(N(CC(=O)NCc2ccncc2)S(C)(=O)=O)cc1Cl returned HCMV inh 25, LASV entry inh 2%, Marburg entry inh inconclusive, Pf growth 48h 21% and HCV inhibitor 20%.
`CCOC(=O)N1CCN(CC(=O)Nc2ccc([N+](=O)[O-])cc2C(=O)Nc2ccccc2F)CC1` gave HCMV inh 134, LASV entry inh 0%, Marburg entry inh 0%, Pf growth 48h 12µM*, HCV inhibitor inconclusive and Pf growth 96h inconclusive.
